# According to PubChem BioAssay (NCI):
# This is part of a sample that, as a whole, favours compounds with a hit. Of some 83,000 tested, about 20% had one in any assay.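 The endpoint reported here, percent growth, reads 100 for growth as untreated, 0 for no net growth and -100 for all cells dead.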 Activity calls are given as the source filed them. Rule for the calls: active = growth percent below 10; inactive = the rest.
# Assays:
# Assay in all cases: NCI-60 one-dose screen, 48 h (100 = growth as untreated, 0 = no growth, -100 = all killed)
# Conditions in all cases: 10 µM unless noted
# NCI-H23 lung = system: NCI-H23 lung
# NCI-H226 lung = system: NCI-H226 lung
# NCI-H322M lung = system: NCI-H322M lung
# HOP-62 NSCLC = system: HOP-62 NSCLC
# NCI-H460 lung = system: NCI-H460 lung
# HOP-92 NSCLC = system: HOP-92 NSCLC
# NCI-H522 lung = system: NCI-H522 lung
# A549/ATCC NSCLC = system: A549/ATCC NSCLC
# 786-0 renal = system: 786-0 renal
# COLO 205 colon = system: COLO 205 colon
# DU-145 prostate = system: DU-145 prostate
# K-562 leukemia = system: K-562 leukemia
# MALME-3M melanoma = system: MALME-3M melanoma
# MDA-MB-231 breast = system: MDA-MB-231 breast
# RXF 393 renal = system: RXF 393 renal
# SF-268 CNS = system: SF-268 CNS
# SF-295 CNS = system: SF-295 CNS
# SF-539 CNS = system: SF-539 CNS
# UACC-257 melanoma = system: UACC-257 melanoma
# M14 melanoma = system: M14 melanoma
Compound,growth (NCI-H23 lung),growth (NCI-H226 lung),growth (NCI-H322M lung),growth (HOP-62 NSCLC),growth (NCI-H460 lung),growth (HOP-92 NSCLC),growth (NCI-H522 lung),growth (A549/ATCC NSCLC),growth (786-0 renal),growth (COLO 205 colon),growth (DU-145 prostate),growth (K-562 leukemia),growth (MALME-3M melanoma),growth (MDA-MB-231 breast),growth (RXF 393 renal),growth (SF-268 CNS),growth (SF-295 CNS),growth (SF-539 CNS),growth (UACC-257 melanoma),growth (M14 melanoma)
O=C(NCCCN1CCOCC1)c1cccc(N2C(=O)/C(=C/c3ccc(F)cc3)SC2=S)c1,92.5% (inactive),90.4% (inactive),104% (inactive),100% (inactive),107% (inactive),46.7% (inactive),90.3% (inactive),103% (inactive),97.2% (inactive),111% (inactive),101% (inactive),96.2% (inactive),90.4% (inactive),88.9% (inactive),94.2% (inactive),94.1% (inactive),95.5% (inactive),90.6% (inactive),97.2% (inactive),93.8% (inactive)
Fc1ccc2[nH]cc(-c3nonc3-c3c[nH]c4ccc(Br)cc34)c2c1,24.4% (inactive),53.6% (inactive),35.9% (inactive),9.17% (active),1.22% (active),22.4% (inactive),-12.1% (active),19.5% (inactive),23.5% (inactive),-45.5% (active),42% (inactive),4.21% (active),21.2% (inactive),-20.2% (active),77.3% (inactive),38.2% (inactive),9.73% (active),16.7% (inactive),42.7% (inactive),-5.26% (active)
CCCCCCCCn1ccc2cc(NC(=O)CN3CCN(c4nc(C)cc(Cl)n4)CC3)ccc21,91.5% (inactive),88.9% (inactive),87.8% (inactive),99.3% (inactive),100% (inactive),79.3% (inactive),81.5% (inactive),96.3% (inactive),97.7% (inactive),100% (inactive),101% (inactive),85.2% (inactive),91.5% (inactive),107% (inactive),103% (inactive),96.3% (inactive),102% (inactive),107% (inactive),114% (inactive),96.1% (inactive)
C=CCn1cc(-c2nc3ccccc3s2)c2cc(-c3ccc4c5c(cccc35)C(=O)N(N)C4=O)ccc21,88.2% (inactive),89.8% (inactive),96.9% (inactive),90.2% (inactive),98.9% (inactive),93.7% (inactive),84.9% (inactive),105% (inactive),99.3% (inactive),109% (inactive),110% (inactive),107% (inactive),101% (inactive),83.1% (inactive),106% (inactive),89.5% (inactive),99.1% (inactive),101% (inactive),104% (inactive),94.5% (inactive)
N#C/C(=C/c1ccc([N+](=O)[O-])cc1)n1nnc2cc(F)c(F)cc21,93.8% (inactive),102% (inactive),98.4% (inactive),96.6% (inactive),33.1% (inactive),99.6% (inactive),62.6% (inactive),87.6% (inactive),42.1% (inactive),77.4% (inactive),54.2% (inactive),13.9% (inactive),74.8% (inactive),84.7% (inactive),83.3% (inactive),90.5% (inactive),91.4% (inactive),20.7% (inactive),65.5% (inactive),70.1% (inactive)
CCOc1nc(-c2ccccc2)cc2c(O)c(C(=O)NN)[nH]c(=O)c12,117% (inactive),105% (inactive),104% (inactive),123% (inactive),86.1% (inactive),93.2% (inactive),88.5% (inactive),103% (inactive),97.3% (inactive),121% (inactive),120% (inactive),134% (inactive),112% (inactive),99.3% (inactive),108% (inactive),86.2% (inactive),107% (inactive),96.9% (inactive),103% (inactive),98.8% (inactive)
CCOC(=O)C1=C(NC)OCC1=O,99.9% (inactive),96.3% (inactive),100% (inactive),100% (inactive),101% (inactive),83.5% (inactive),96.7% (inactive),90.9% (inactive),106% (inactive),112% (inactive),110% (inactive),99% (inactive),113% (inactive),107% (inactive),100% (inactive),98.6% (inactive),106% (inactive),104% (inactive),92.5% (inactive),102% (inactive)
O=C(O)[C@@H]1c2ccccc2-c2ccccc2[C@H]1C(=O)O,91.4% (inactive),97.8% (inactive),99.2% (inactive),90.8% (inactive),109% (inactive),61.5% (inactive),91% (inactive),102% (inactive),88.8% (inactive),106% (inactive),115% (inactive),98% (inactive),96.8% (inactive),105% (inactive),102% (inactive),105% (inactive),98.8% (inactive),98.4% (inactive),80.6% (inactive),92.5% (inactive)
CCN(CC)CCCN1C(=O)c2c(c(C)c3c(oc4cc(O)ccc43)c2C)C1=O,104% (inactive),35.4% (inactive),92.5% (inactive),94.5% (inactive),-24.6% (active),93.7% (inactive),82.6% (inactive),-74% (active),-80.6% (active),57.4% (inactive),-61.7% (active),-14.4% (active),-80.4% (active),-80.3% (active),75.7% (inactive),-41.4% (active),110% (inactive),96.4% (inactive),94.5% (inactive),-88.8% (active)
CS(=O)(=O)Nc1cc(-c2ccc3ncnc(Nc4c(Cl)ccc5c4OCO5)c3c2)cnc1Cl,0.217% (active),12.7% (inactive),-39% (active),9.21% (active),7.13% (active),-10.5% (active),-13.8% (active),-13.7% (active),0.785% (active),-45% (active),6.12% (active),13.6% (inactive),-29% (active),1.01% (active),-45.8% (active),-21.5% (active),-29.8% (active),-36.9% (active),-3.47% (active),-9.85% (active)
COc1ccc(-c2nn(-c3ccccc3)cc2/C=C2/SC(=S)N(C)C2=O)cc1,94.5% (inactive),55.1% (inactive),60.8% (inactive),25.3% (inactive),11.2% (inactive),74.7% (inactive),91.2% (inactive),36.8% (inactive),1.33% (active),64.4% (inactive),90.7% (inactive),56.9% (inactive),88.4% (inactive),63% (inactive),96.5% (inactive),99.2% (inactive),51.4% (inactive),70.3% (inactive),29.4% (inactive),97.3% (inactive)
COc1ccc(C/C(C)=C(/c2ccc(OCCN3CCCCC3)cc2)c2ccc(OC(=O)NCc3ccccc3)cc2)cc1,-84.6% (active),-70% (active),-81.7% (active),-89.2% (active),-90% (active),-92.7% (active),-80.9% (active),-93.4% (active),-91.6% (active),-90.4% (active),-97.2% (active),-56.3% (active),-87.3% (active),-86.9% (active),-91.4% (active),-76.6% (active),-94.8% (active),-92.5% (active),-83.2% (active),-92.3% (active)
O=[N+]([O-])/C(=C/C=C/c1ccccc1)c1ccccc1,75.5% (inactive),87.8% (inactive),100% (inactive),35.9% (inactive),70.7% (inactive),-8.76% (active),19.8% (inactive),72.6% (inactive),-7.75% (active),23.2% (inactive),26% (inactive),24.4% (inactive),96.1% (inactive),61.7% (inactive),35.4% (inactive),35.3% (inactive),91.5% (inactive),36.8% (inactive),77% (inactive),37.8% (inactive)
COC(C(=O)[C@@H](O)[C@@H](C)O)[C@@H]1Cc2cc3cc(O[C@H]4C[C@@H](O[C@H]5C[C@@H](O)[C@H](O)C(C)O5)[C@H](O)C(C)O4)c(C)c(O)c3c(O)c2C(=O)[C@H]1O[C@H]1C[C@@H](O[C@H]2C[C@@H](O[C@H]3C[C@@H](O)[C@H](OC)C(C)O3)[C@@H](O)C(C)O2)[C@H](O)C(C)O1 (stereo not given in full),-30.6% (active),7.45% (active),5.34% (active),-6.87% (active),9.27% (active),-2.22% (active),-26.8% (active),3.24% (active),4.65% (active),-44.4% (active),12% (inactive),5.99% (active),-30.7% (active),17.2% (inactive),-55.4% (active),14.2% (inactive),8.2% (active),-23.6% (active),-21.7% (active),-17.9% (active)
